Data from PubChem BioAssay (EPA / NIEHS).
The source holds several records for some structures; these can differ, active in one and inactive in another. The source made the active and inactive calls. The calls were made as follows: active = hit-call score of the fitted dose curve at least 0.9, where 1 is the maximum; inactive = score below 0.9.

read-out: Interleukin-8 (IL8), CXCL8 (gene 3576); assay: BSK_SAg_IL8: BioMAP Diversity Plus: SAg Assay for Interleukin-8 (IL8) Biomarker Activity (AID 2283094); conditions: primary human HUVEC with PBMC; actives raise or lower the signal
Experimental: BSK_SAg is a cell-based, multiplexed-readout assay that uses umbilical vein endothelium and peripheral blood mononuclear cells, a human vascular primary cell co-culture, with measurements taken at 24 hours after chemical dosing in a 96-well plate.BSK_SAg_IL8 is an assay component measured in the BSK_SAg assay. It measures IL-8 antibody related to regulation of gene expression using ELISA technology.Data from the assay component BSK_SAg_IL8 was analyzed into 1 assay endpoint. This assay endpoint, BSK_SAg_IL8, was analyzed with bidirectional fitting relative to DMSO as the negative control and baseline of activity. Using a type of binding reporter, gain or loss-of-signal activity can be used to understand changes in the signaling as they relate to the gene CXCL8. Furthermore, this assay endpoint can be referred to as a primary readout, because this assay has produced multiple assay endpoints where this one serves a signaling function. To generalize the intended target to other relatable targets, this assay endpoint is annotated to the cytokine intended target family, where the subfamily is interleukins.
The levels of cell surface (or secreted, indicated by the prefix "s") biomarker endpoints were measured by ELISA. Overt cytotoxicity to cells in confluent adherent cultures (all systems other than the BT system) was assessed by measuring total protein levels using sulforhodamine B (SRB) staining in parallel cultures at the time of biomarker measurements, indicated as SRB endpoints. For proliferation assays for adherent cell types, individual cell types are cultured at sub-confluence and relative cell numbers quantified by SRB staining at time points optimized for each system (48 h: 3C and CASM3C systems; 72 h: BT and HDF3CGF systems; 96 h: SAg system). SRB was performed by staining cells with 0.1% SRB after fixation with 10% TCA and reading wells at 560 nm.Viability and proliferation of PBMC (T cells) was quantified by Alamar Blue reduction for the SAg and BT systems. For PBMC viability (referred to as PBMC Cytotoxicity within the assay endpoint names), cells were plated (75,000/well in a 96-well plate) and then chemical samples added for 1 h before addition of activators, SEB and TSST-1 (20 ng/mL final concentration each). Cells were incubated for 90 h. Then, Alamar Blue (20 uL/well) (Invitrogen, Cat DAL1100) was added for 6 h, and the plates were read with a fluorescence microplate reader at 546/580 nm (excitation/emission). For PBMC proliferation, cells were plated and activated as above but incubated for only 16 h prior to addition of Alamar Blue. Plates were read after 6 h.

SMILES | outcome | AC50
CC1(C)C2=CCCC(C)(C)[C@]23CC[C@H]1C3 | inactive | –
IC(I)I | inactive | –
c1ccc2cc(Nc3ccc(Nc4ccc5ccccc5c4)cc3)ccc2c1 | inactive | –
CC(=O)Nc1ccc(C(=O)CCl)cc1 | – | 4.9 µM (active)
C=C(C)C(=O)OCCOCCOCCOCCOC(=O)C(=C)C | inactive | –
O=C(Nc1ccc2c(O)c(N=Nc3ccc(N=Nc4ccc(S(=O)(=O)O)cc4)cc3)c(S(=O)(=O)O)cc2c1)c1ccccc1 | inactive | –
CCCCCCCCCCCCCCCC(=O)OC/C=C(C)/C=C/C=C(C)/C=C/C1=C(C)CCCC1(C)C | inactive | –
CS(=O)(=O)OCCCCOS(C)(=O)=O | inactive | –
c1ccc(CCc2ccccc2)cc1 | – | 31.6 µM (active)
CCCCCC(C=O)=Cc1ccccc1 | inactive | –
CN(c1nccc(=O)[nH]1)C1CCN(c2nc3ccccc3n2Cc2ccc(F)cc2)CC1 | inactive | –
Cc1cc(CCC(=O)OCCOCCOCCOC(=O)CCc2cc(C)c(O)c(C(C)(C)C)c2)cc(C(C)(C)C)c1O | inactive | –
CS(=O)(=O)c1ccc(C2=C(c3ccccc3)C(=O)OC2)cc1 | inactive | –
COc1cc(Cl)c(OC)cc1N | inactive | –
Clc1cc(Cl)c(-c2c(Cl)c(Cl)cc(Cl)c2Cl)cc1Cl | – | 10 µM (active)
CC(=O)c1c(C)c([N+](=O)[O-])c(C(C)(C)C)c([N+](=O)[O-])c1C | inactive | –
Oc1c(Cl)cc(Cl)c(Cl)c1Cc1c(O)c(Cl)cc(Cl)c1Cl | – | 4.7 µM (active)
CC(C)(N=C=O)c1cccc(C(C)(C)N=C=O)c1 | inactive | –
O=C1OC[C@H](Cc2cccc(O)c2)[C@H]1Cc1cccc(O)c1 | inactive | –
CC(C)(C)CC(C)(C)c1ccc(OCCOCC[N+](C)(C)Cc2ccccc2)cc1 | – | 2.46 µM (active)

SMILES | outcome | AC50
CC1(C)CCC[C@]2(C)[C@H]3CCO[C@]3(C)CC[C@@H]12 | inactive | –
COc1ccc(OC)c(N=Nc2c(O)ccc3ccccc23)c1 | inactive | –
CCOC(=O)C(C#N)=C(c1ccccc1)c1ccccc1 | inactive | 20 µM (active)
O=C1c2ccccc2C(=O)c2c(O)ccc(O)c21 | – | 3.15 µM (active)
CC(=O)C1(C)CC2=C(CCCC2(C)C)CC1C (stereo not given) | – | 34.4 µM (active)
C[C@@H]1CCN(C(=O)[C@H](CCCN=C(N)N)NS(=O)(=O)c2cccc3c2NC[C@H](C)C3)[C@@H](C(=O)O)C1 | inactive | –
CCCCN(CCCC)C(=O)N(CCCC)CCCC | – | 15.6 µM (active)
CCCCOC(=O)CCCCCCCC(=O)OCCCC | inactive | –
C=CC(C)(O)CCC=C(C)C (stereo not given) | inactive | –
CN(C)C(=O)Nc1ccc(Oc2ccc(Cl)cc2)cc1 | inactive | –
CCCCCCC(CO)CCCC (stereo not given) | inactive | –
CC(C=O)Cc1ccc(C(C)(C)C)cc1 (stereo not given) | inactive | –
CN(C)C(=S)SC(=S)N(C)C | inactive | –
CC=Cc1ccc(OCC)c(O)c1 | inactive | –
COc1ccc(CCN2CCC(Nc3nc4ccccc4n3Cc3ccc(F)cc3)CC2)cc1 | – | 2.39 µM (active)
CC(CN=Cc1ccccc1O)N=Cc1ccccc1O (stereo not given) | inactive | –
C1=CC2C3C=CC(C3)C2C1 (stereo not given) | inactive | –
O=CN1CCOCC1 | inactive | –
O=C1OC2(c3ccccc31)c1ccc(O)c(Br)c1Oc1c2ccc(O)c1Br | inactive | –
